Among the test systems are SR leukemia; RPMI-8226 leukemia; OVCAR-8 ovarian; OVCAR-5 ovarian; SK-OV-3 ovarian; IGROV1 ovarian; OVCAR-3 ovarian; HS 578T breast; NCI/ADR-RES ovarian; T-47D breast; BT-549 breast; MDA-MB-435 melanoma; SW-620 colon; MCF7 breast; HCT-116 colon; HCC-2998 colon; KM12 colon.
Holding throughout (test): NCI-60 one-dose screen, 48 h (100 = growth as untreated, 0 = no growth, -100 = all killed)
Settings in all cases: 10 µM unless noted

Compounds without any hit were thinned out: in the full panel of roughly 83,000, 20% have a hit.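 Results are percent growth after 48 hours of single-concentration exposure. 100 means growth as in untreated cells, lower positive values show inhibition; negative values down to -100 show cell death.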 Unmarked numbers belong to inactive results. Activity calls are given as the source filed them. How the source made its calls: active means growth percent below 10; inactive means the rest.

As to `COc1ccc(NC(=O)c2ccoc2COc2ccccc2)cc1`, the growth in the test with SR leukemia was 88.4%; in the test with RPMI-8226 leukemia it was 91.8%; in the test on OVCAR-8 ovarian, 100%; with OVCAR-5 ovarian, 95.8%; in the test with SK-OV-3 ovarian, 106%; with IGROV1 ovarian, 91.2%. The growth with OVCAR-3 ovarian was 109%; in the test on HS 578T breast it was 99.7%; with NCI/ADR-RES ovarian it was 93%; with T-47D breast, 95.1%; with BT-549 breast, 92%; in the test on MDA-MB-435 melanoma, 73.6%. Moreover, the growth with SW-620 colon is 97.9%; with MCF7 breast it was 88.6%; with HCT-116 colon, 87.4%; in the test on HCC-2998 colon, 93%; in the test with KM12 colon, 93.9%.
Turning to `Cc1cccc(C)c1NC(=O)CSC(=S)N1CCCCC1`, the growth is 101% in the test with SR leukemia; 104% with RPMI-8226 leukemia; 105% with OVCAR-8 ovarian; 101% with OVCAR-5 ovarian; 110% in the test with SK-OV-3 ovarian; 90.7% in the test with IGROV1 ovarian. Moreover, the growth with OVCAR-3 ovarian is 103%; with HS 578T breast, 96.8%; in the test on NCI/ADR-RES ovarian, 103%; in the test on T-47D breast, 85.4%; with BT-549 breast, 105%; with MDA-MB-435 melanoma it was 110%. In addition, the growth in the test on SW-620 colon is 103%; in the test with MCF7 breast, 97.8%; in the test on HCT-116 colon, 99.7%; in the test on HCC-2998 colon, 100%; in the test on KM12 colon, 97.8%.
Take `CCN(CC)CCCCCCNc1ccnc2cc(Cl)ccc12`: the growth in the test with SR leukemia was 28.2%; with RPMI-8226 leukemia, 130%; in the test with OVCAR-8 ovarian, 117%; with OVCAR-5 ovarian, 112%; in the test with SK-OV-3 ovarian it was 98.2%; in the test on IGROV1 ovarian, 124%. Further, the growth in the test with OVCAR-3 ovarian is 84.6%; in the test on HS 578T breast, 92.4%; in the test on NCI/ADR-RES ovarian it was 104%; in the test on T-47D breast it was 91%; in the test on BT-549 breast it was 86.3%; in the test with MDA-MB-435 melanoma it was 88.5%. Further, the growth was 83.3% in the test on SW-620 colon; 82.7% in the test with MCF7 breast; 59.1% in the test with HCT-116 colon; 107% in the test on HCC-2998 colon; 84.9% with KM12 colon.
As to `Clc1ccc2[nH]cc(-c3nc(-c4c[nH]c5ncccc45)cs3)c2c1`, the growth was 9.06% (active) in the test on SR leukemia; 37.6% in the test with RPMI-8226 leukemia; 46.2% with OVCAR-8 ovarian; 80.6% in the test with OVCAR-5 ovarian; 59.6% in the test on SK-OV-3 ovarian; 32.8% in the test on IGROV1 ovarian. The growth in the test with OVCAR-3 ovarian was 55.9%; with HS 578T breast, 75.7%; in the test on NCI/ADR-RES ovarian it was 38.7%; with T-47D breast, 47.8%; in the test with BT-549 breast, 59.3%; with MDA-MB-435 melanoma, 49.4%. Further, the growth in the test with SW-620 colon was 18.1%; in the test with MCF7 breast, 35%; with HCT-116 colon, 23.7%; in the test with HCC-2998 colon it was 69.3%; with KM12 colon it was 23.3%.
In the case of `O=[N+]([O-])c1ccc(/C=N\Nc2ccccc2)cc1`, the growth was 106% with SR leukemia; 67.8% in the test with RPMI-8226 leukemia; 61.8% in the test with OVCAR-8 ovarian; 88% in the test with OVCAR-5 ovarian; 101% in the test on SK-OV-3 ovarian; 78% with IGROV1 ovarian. The growth was 82.5% with OVCAR-3 ovarian; 63.1% in the test on HS 578T breast; 60% in the test on NCI/ADR-RES ovarian; 72.2% in the test on T-47D breast; 68.9% in the test with MDA-MB-435 melanoma; 79.9% in the test on SW-620 colon. Moreover, the growth is 75.1% in the test on MCF7 breast, 66.3% with HCT-116 colon, 96.6% in the test on HCC-2998 colon and 36.1% with KM12 colon.
For the molecule `C#CCN=C[C@]12CC[C@@H](C(=C)C)[C@@H]1[C@H]1CC[C@@H]3[C@@]4(C)CCC(=O)C(C)(C)[C@@H]4CC[C@@]3(C)[C@]1(C)CC2`, the growth with SR leukemia is 36.5%; in the test with RPMI-8226 leukemia, 33%; with OVCAR-8 ovarian, 57.2%; in the test with OVCAR-5 ovarian it was 115%; in the test with SK-OV-3 ovarian it was 91.8%; in the test with IGROV1 ovarian, -10.9% (active). Besides, the growth in the test with OVCAR-3 ovarian was 62.3%; in the test on HS 578T breast it was 87.8%; with NCI/ADR-RES ovarian, 64.2%; in the test with T-47D breast, 37%; in the test with BT-549 breast, 48.3%; with MDA-MB-435 melanoma it was 72.4%. The growth in the test on SW-620 colon is 65.3%; with MCF7 breast, 42.5%; in the test with HCT-116 colon, 26.8%; with HCC-2998 colon, 78.1%; in the test on KM12 colon, 61%.
With `O=C(O)c1cccc2c1C(=O)N(c1ccc3c(c1)Cc1ccccc1-3)C2=O`, the growth in the test with SR leukemia was 102%; in the test on RPMI-8226 leukemia it was 110%; with OVCAR-8 ovarian, 107%; in the test with OVCAR-5 ovarian it was 116%; in the test on SK-OV-3 ovarian it was 114%; with IGROV1 ovarian, 125%. The growth with OVCAR-3 ovarian was 122%; in the test with HS 578T breast, 112%; in the test with NCI/ADR-RES ovarian, 116%; in the test on T-47D breast, 106%; in the test on MDA-MB-435 melanoma, 111%; in the test on SW-620 colon it was 105%. The growth in the test on MCF7 breast was 93.9%; with HCT-116 colon, 112%; with HCC-2998 colon, 102%; in the test on KM12 colon, 109%.
`C/C(=N\NC(=O)C(C)SC(C)C(=O)N/N=C(\C)c1cccnc1)c1cccnc1` (stereo unspecified): the growth is 79.6% in the test with SR leukemia; 101% in the test with RPMI-8226 leukemia; 109% in the test on OVCAR-8 ovarian; 110% in the test with OVCAR-5 ovarian; 109% with SK-OV-3 ovarian; 102% with IGROV1 ovarian. Moreover, the growth in the test with OVCAR-3 ovarian is 114%; in the test on HS 578T breast, 101%; in the test on NCI/ADR-RES ovarian, 108%; with T-47D breast, 104%; with BT-549 breast, 106%; in the test on MDA-MB-435 melanoma, 106%. The growth was 96.9% in the test on SW-620 colon; 95.7% in the test on MCF7 breast; 110% with HCT-116 colon; 106% with HCC-2998 colon; 107% in the test on KM12 colon.
On to `CC(CNc1nc(Nc2ccc(Cl)c(Cl)c2)nc(C(Cl)(Cl)Cl)n1)N(C)C` (stereo unspecified), for which the growth was -42.6% (active) in the test with SR leukemia; -12.5% (active) in the test with RPMI-8226 leukemia; -50.8% (active) with OVCAR-8 ovarian; 33.7% in the test with OVCAR-5 ovarian; 25.9% in the test with SK-OV-3 ovarian; -5.99% (active) in the test with IGROV1 ovarian. Also, the growth with OVCAR-3 ovarian is -67.8% (active); with HS 578T breast, -20.8% (active); with NCI/ADR-RES ovarian it was -23.6% (active); with T-47D breast, 20.4%; in the test on BT-549 breast, 45.6%; in the test on MDA-MB-435 melanoma, -47.1% (active). For the same molecule, the growth is -74.8% (active) with SW-620 colon; -64.8% (active) in the test on MCF7 breast; -88.7% (active) with HCT-116 colon; -79.4% (active) with HCC-2998 colon; -88.4% (active) in the test on KM12 colon.

Values taken from PubChem BioAssay (NCI).
